Measured values as given in the supplement of paper PMC6411743.
± gives the standard deviation of the averaged measurements. For some assays here: The full data set covers some 5,400 targets. This sample favours those with the largest changes. For some assays here: Of roughly 6,500 targets only a part is listed; those with the largest changes were picked by preference.

What was measured:
guanosine triphosphate = compound: Nc1nc2c(ncn2[C@@H]2O[C@H](COP(=O)(O)OP(=O)(O)OP(=O)(O)O)[C@@H](O)[C@H]2O)c(=O)[nH]1 [guanosine triphosphate]; assay: NP40-soluble protein abundance relative to vehicle (solubility fold change) (ratio); higher = more soluble protein in presence of GTP
Procedure, shortened: (§1)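 Eight concentrations, 0.1 to 10 mM, were tested on Jurkat crude lysate for 10 min at room temperature and then 3 min at 37 °C, in three independent experiments. The lysate was solubilised with 0.8% NP40 and benzonase, ultracentrifuged, and the supernatant TMT-labelled for LC-MS/MS. Each value is the fold change against the detergent-processed vehicle in its own replicate, from vsn-normalised intensities.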

adenosine triphosphate = compound: Nc1ncnc2c1ncn2[C@@H]1O[C@H](COP(=O)(O)OP(=O)(O)OP(=O)(O)O)[C@@H](O)[C@H]1O [adenosine triphosphate]; assay: NP40-soluble protein abundance relative to vehicle (solubility fold change) (ratio); higher = more soluble protein in presence of ATP
Procedure, shortened: as §1

Sequence of UniProt Q8N128 (Q8N128 whole entry, one chain of several): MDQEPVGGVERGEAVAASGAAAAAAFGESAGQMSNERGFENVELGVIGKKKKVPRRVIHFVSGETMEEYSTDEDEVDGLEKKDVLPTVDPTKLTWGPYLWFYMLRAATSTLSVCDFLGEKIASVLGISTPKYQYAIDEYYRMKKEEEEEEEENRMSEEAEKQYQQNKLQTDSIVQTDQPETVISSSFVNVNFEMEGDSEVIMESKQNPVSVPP
Sequence of UniProt A6NHR9 (A6NHR9 whole entry): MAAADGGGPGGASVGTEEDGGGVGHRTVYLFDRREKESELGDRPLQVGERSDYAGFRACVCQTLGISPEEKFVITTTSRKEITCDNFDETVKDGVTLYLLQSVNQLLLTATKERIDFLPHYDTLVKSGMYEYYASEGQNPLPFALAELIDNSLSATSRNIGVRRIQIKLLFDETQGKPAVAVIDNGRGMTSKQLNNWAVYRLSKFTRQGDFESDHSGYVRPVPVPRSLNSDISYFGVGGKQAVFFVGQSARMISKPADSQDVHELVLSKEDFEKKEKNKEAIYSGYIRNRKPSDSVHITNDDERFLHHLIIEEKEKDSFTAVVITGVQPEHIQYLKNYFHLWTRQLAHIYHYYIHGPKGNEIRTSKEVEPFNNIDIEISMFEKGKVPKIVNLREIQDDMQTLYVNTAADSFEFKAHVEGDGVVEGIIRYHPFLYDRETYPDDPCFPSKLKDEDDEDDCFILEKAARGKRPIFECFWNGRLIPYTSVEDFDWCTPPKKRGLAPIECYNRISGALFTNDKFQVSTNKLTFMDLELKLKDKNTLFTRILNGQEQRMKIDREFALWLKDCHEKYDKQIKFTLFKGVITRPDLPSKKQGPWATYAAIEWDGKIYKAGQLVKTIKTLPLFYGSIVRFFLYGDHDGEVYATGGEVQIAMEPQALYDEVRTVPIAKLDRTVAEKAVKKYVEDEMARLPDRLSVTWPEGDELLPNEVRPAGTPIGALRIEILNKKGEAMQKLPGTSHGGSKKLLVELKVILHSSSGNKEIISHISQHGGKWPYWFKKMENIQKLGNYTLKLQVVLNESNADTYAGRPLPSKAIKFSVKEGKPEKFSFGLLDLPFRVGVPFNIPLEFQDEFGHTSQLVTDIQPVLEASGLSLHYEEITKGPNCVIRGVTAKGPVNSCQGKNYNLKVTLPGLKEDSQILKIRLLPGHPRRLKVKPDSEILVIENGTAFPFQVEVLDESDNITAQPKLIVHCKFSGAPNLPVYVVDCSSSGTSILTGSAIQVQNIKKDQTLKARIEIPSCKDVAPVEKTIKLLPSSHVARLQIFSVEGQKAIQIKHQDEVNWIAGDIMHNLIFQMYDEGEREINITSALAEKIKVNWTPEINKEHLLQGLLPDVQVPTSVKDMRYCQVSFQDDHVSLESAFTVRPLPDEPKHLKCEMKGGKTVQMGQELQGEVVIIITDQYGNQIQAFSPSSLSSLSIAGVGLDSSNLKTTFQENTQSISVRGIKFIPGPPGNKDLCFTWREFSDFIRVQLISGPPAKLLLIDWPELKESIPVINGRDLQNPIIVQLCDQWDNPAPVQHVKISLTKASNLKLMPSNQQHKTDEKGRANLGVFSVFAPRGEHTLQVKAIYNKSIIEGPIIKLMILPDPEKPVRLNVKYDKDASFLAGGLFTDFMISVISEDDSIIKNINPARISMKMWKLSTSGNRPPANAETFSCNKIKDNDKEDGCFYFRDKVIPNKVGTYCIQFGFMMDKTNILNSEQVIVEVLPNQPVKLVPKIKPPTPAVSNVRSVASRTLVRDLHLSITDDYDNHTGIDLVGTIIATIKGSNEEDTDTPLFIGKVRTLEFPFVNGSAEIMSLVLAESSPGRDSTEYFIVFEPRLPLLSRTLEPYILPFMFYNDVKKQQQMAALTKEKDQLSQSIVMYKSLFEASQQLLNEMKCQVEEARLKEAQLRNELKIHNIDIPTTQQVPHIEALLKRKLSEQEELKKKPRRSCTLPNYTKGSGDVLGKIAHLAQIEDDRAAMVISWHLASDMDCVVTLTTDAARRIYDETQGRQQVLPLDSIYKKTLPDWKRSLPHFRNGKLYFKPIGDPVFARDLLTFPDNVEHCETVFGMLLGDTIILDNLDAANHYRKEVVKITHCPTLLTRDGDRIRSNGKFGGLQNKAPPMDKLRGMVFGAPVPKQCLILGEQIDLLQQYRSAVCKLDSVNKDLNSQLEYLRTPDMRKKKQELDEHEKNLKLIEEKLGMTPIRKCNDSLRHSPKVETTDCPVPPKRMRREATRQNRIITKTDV
Sequence of UniProt Q16881 (Q16881 whole entry, one chain of several): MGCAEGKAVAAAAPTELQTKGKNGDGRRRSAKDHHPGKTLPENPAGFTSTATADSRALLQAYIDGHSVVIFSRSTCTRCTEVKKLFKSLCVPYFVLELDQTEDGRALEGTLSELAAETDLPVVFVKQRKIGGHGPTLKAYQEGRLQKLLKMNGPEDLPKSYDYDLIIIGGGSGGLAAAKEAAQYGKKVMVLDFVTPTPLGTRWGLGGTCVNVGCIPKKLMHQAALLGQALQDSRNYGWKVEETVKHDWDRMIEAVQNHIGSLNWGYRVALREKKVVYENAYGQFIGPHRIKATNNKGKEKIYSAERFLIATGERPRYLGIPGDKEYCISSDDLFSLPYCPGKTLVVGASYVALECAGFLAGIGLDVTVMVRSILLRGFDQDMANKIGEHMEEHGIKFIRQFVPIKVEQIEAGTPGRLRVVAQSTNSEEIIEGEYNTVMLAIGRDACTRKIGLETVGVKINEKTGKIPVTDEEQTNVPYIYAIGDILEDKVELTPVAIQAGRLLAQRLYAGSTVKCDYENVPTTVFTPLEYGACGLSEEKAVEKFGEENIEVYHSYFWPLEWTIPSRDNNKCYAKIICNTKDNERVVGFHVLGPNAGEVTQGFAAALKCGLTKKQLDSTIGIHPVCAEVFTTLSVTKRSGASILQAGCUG
Sequence of UniProt Q14141 (Q14141 whole entry, one chain of several): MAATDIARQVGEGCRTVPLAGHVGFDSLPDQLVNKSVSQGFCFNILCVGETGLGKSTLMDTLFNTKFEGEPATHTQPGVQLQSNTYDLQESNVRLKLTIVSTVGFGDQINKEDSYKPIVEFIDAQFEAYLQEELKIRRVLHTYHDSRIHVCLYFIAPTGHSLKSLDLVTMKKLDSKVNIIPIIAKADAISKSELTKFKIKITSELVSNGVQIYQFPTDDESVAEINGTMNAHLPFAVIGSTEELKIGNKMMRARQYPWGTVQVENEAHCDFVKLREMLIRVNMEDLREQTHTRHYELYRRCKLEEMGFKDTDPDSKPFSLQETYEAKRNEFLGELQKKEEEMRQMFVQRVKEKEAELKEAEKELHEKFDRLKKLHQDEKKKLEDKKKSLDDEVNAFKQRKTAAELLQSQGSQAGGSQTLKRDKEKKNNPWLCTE
Sequence of UniProt Q8WYH8 (Q8WYH8 whole entry, one chain of several): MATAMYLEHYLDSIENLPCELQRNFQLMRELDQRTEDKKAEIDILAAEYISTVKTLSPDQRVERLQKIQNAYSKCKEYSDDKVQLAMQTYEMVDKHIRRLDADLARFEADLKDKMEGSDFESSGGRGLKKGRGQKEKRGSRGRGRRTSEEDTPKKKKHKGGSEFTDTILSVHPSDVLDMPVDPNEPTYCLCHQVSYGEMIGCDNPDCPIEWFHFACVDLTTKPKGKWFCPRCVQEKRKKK
Sequence of UniProt O43708 (O43708 whole entry, one chain of several): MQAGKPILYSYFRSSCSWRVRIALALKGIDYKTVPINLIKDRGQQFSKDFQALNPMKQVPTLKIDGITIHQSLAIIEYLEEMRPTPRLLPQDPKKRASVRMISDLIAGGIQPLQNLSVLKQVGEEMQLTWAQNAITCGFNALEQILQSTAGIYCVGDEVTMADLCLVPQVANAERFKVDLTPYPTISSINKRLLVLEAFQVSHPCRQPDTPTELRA
Sequence of UniProt Q9Y483 (Q9Y483 whole entry, one chain of several): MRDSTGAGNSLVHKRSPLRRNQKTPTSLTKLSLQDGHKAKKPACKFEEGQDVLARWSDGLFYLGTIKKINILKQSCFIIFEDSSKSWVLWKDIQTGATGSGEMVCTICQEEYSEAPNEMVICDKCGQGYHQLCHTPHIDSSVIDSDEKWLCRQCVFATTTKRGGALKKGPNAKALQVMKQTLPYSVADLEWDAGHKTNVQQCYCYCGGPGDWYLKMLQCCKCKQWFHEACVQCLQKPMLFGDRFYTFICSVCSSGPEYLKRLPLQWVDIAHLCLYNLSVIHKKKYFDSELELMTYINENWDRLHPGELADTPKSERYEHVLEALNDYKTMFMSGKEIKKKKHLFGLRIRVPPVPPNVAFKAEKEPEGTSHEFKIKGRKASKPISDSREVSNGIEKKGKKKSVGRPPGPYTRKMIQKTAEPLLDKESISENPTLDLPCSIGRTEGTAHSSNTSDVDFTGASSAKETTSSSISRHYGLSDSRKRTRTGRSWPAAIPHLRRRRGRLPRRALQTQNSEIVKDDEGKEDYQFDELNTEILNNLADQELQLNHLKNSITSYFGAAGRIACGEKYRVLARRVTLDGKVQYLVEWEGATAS
Sequence of UniProt Q15629 (Q15629 whole entry, one chain of several): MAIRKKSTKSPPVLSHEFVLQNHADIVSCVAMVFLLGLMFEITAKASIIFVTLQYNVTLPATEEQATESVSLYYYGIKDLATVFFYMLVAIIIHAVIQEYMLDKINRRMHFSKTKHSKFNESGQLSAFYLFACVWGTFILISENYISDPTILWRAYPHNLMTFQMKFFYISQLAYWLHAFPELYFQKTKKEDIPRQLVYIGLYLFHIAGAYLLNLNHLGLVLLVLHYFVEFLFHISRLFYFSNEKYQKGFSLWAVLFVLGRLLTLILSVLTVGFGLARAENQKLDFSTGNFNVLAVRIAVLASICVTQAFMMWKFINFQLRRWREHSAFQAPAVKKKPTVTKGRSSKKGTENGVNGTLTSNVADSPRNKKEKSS
Sequence of UniProt Q9Y3B2 (Q9Y3B2 whole entry, one chain of several): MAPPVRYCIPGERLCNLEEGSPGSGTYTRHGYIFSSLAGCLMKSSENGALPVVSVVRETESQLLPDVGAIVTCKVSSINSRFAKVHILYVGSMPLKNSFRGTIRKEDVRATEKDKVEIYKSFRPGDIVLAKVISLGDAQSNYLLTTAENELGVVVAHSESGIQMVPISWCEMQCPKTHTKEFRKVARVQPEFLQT

Target	NP40-soluble protein abundance (guanosine triphosphate; concentration: 0.1mM)	NP40-soluble protein abundance (guanosine triphosphate; concentration: 0.5mM)	NP40-soluble protein abundance (guanosine triphosphate; concentration: 1mM)	NP40-soluble protein abundance (guanosine triphosphate; concentration: 2mM)	NP40-soluble protein abundance (guanosine triphosphate; concentration: 4mM)	NP40-soluble protein abundance (guanosine triphosphate; concentration: 6mM)	NP40-soluble protein abundance (guanosine triphosphate; concentration: 8mM)	NP40-soluble protein abundance (guanosine triphosphate; concentration: 10mM)	NP40-soluble protein abundance (adenosine triphosphate; concentration: 1mM)	NP40-soluble protein abundance (adenosine triphosphate; concentration: 2mM)	NP40-soluble protein abundance (adenosine triphosphate; concentration: 4mM)	NP40-soluble protein abundance (adenosine triphosphate; concentration: 6mM)	NP40-soluble protein abundance (adenosine triphosphate; concentration: 8mM)	NP40-soluble protein abundance (adenosine triphosphate; concentration: 10mM)
G5E953|Q13615|Q13615-2|Q13615-3 (UniProt Q13615)	1.01 ± 0.036	0.987 ± 0.04	0.978 ± 0.063	0.953 ± 0.034	0.976 ± 0.045	0.963 ± 0.065	1 ± 0.042	0.971 ± 0.028	–	–	–	–	–	–
A0A087WSW9|A0A087WSY9|E9PIR7|F8W809|Q16881|Q16881-2|Q16881-3|Q16881-4|Q16881-5|Q16881-6 (UniProt Q16881)	0.99 ± 0.03	1.01 ± 0.041	0.918 ± 0.026	0.928 ± 0.049	0.88 ± 0.037	0.9 ± 0.041	0.847 ± 0.022	0.854 ± 0.059	–	–	–	–	–	–
E9PK67|E9PNI7|Q53GL7 (UniProt Q53GL7)	1.05 ± 0.097	1.06 ± 0.12	0.954 ± 0.041	1.01 ± 0.15	0.982 ± 0.12	0.935 ± 0.11	0.949 ± 0.019	0.949 ± 0.08	–	–	–	–	–	–
B3KS98|O15372 (UniProt O15372)	0.992 ± 0.07	1.01 ± 0.088	1.03 ± 0.075	1.08 ± 0.15	1.27 ± 0.25	1.42 ± 0.28	1.6 ± 0.34	1.8 ± 0.36	–	–	–	–	–	–
E9PGC0|P20936|P20936-2|P20936-4 (UniProt P20936)	1.05 ± 0.069	1.04 ± 0.091	1.02 ± 0.11	0.997 ± 0.072	0.909 ± 0.027	0.931 ± 0.032	0.961 ± 0.048	0.899 ± 0.031	–	–	–	–	–	–
A0A087WU64|A6NMQ1|P09884 (UniProt P09884)	1.06 ± 0.025	1.07 ± 0.035	1.01 ± 0.047	1.02 ± 0.057	1.01 ± 0.033	0.994 ± 0.028	1.01 ± 0.051	0.973 ± 0.029	–	–	–	–	–	–
B8ZZ10|Q9NQ29|Q9NQ29-2|Q9NQ29-3 (UniProt Q9NQ29)	1.26 ± 0.045	1.75 ± 0.11	1.91 ± 0.18	1.95 ± 0.12	1.98 ± 0.12	2.09 ± 0.14	2.21 ± 0.28	2.22 ± 0.28	–	–	–	–	–	–
A0A087WYN9|Q7Z478 (UniProt Q7Z478)	1.34 ± 0.086	1.69 ± 0.26	1.66 ± 0.28	1.77 ± 0.29	1.8 ± 0.23	1.84 ± 0.27	1.86 ± 0.27	1.86 ± 0.19	–	–	–	–	–	–
A0A0C4DGS0|P56556 (UniProt P56556)	0.947 ± 0.069	0.934 ± 0.051	1.05 ± 0.1	1.08 ± 0.12	1.09 ± 0.17	1.02 ± 0.093	0.939 ± 0.064	1.01 ± 0.1	–	–	–	–	–	–
SMCHD1 (UniProt A6NHR9)	1.05 ± 0.04	1.06 ± 0.055	0.999 ± 0.029	1.03 ± 0.07	1.04 ± 0.056	1.04 ± 0.043	1.02 ± 0.051	1.01 ± 0.098	–	–	–	–	–	–
G3V583|Q8N128|Q8N128-2 (UniProt Q8N128)	0.912 ± 0.089	0.928 ± 0.084	0.869 ± 0.13	0.94 ± 0.16	0.887 ± 0.16	0.861 ± 0.14	0.87 ± 0.1	0.902 ± 0.14	–	–	–	–	–	–
G3XAN4|Q15629|Q15629-2 (UniProt Q15629)	0.776 ± 0.028	0.785 ± 0.098	0.911 ± 0.14	0.819 ± 0.16	0.8 ± 0.15	0.783 ± 0.23	0.898 ± 0.19	0.905 ± 0.16	–	–	–	–	–	–
H0YL22|Q9Y375 (UniProt Q9Y375)	0.979 ± 0.059	1.05 ± 0.082	0.936 ± 0.088	0.969 ± 0.071	0.922 ± 0.036	0.924 ± 0.065	0.921 ± 0.071	0.943 ± 0.059	–	–	–	–	–	–
C9JWC4|Q8NCD3|Q8NCD3-2|Q8NCD3-3 (UniProt Q8NCD3)	1.07 ± 0.053	1.12 ± 0.041	1.15 ± 0.069	1.18 ± 0.025	1.19 ± 0.15	1.18 ± 0.067	1.2 ± 0.055	1.13 ± 0.081	–	–	–	–	–	–
A8MQB8|G3V0J0|Q06787|Q06787-2|Q06787-3|Q06787-4|Q06787-5|Q06787-6|Q06787-7|Q06787-8|Q06787-9 (UniProt Q06787)	1.05 ± 0.041	1.15 ± 0.048	1.05 ± 0.065	1.24 ± 0.0061	1.41 ± 0.093	1.71 ± 0.037	1.8 ± 0.048	2.1 ± 0.11	–	–	–	–	–	–
F5H269|Q9Y485 (UniProt Q9Y485)	0.991 ± 0.013	1.11 ± 0.081	1.05 ± 0.096	1.01 ± 0.087	1.04 ± 0.09	1.06 ± 0.088	1.12 ± 0.15	1.11 ± 0.11	–	–	–	–	–	–
G3V5T0|O43708 (UniProt O43708)	0.95 ± 0.046	0.961 ± 0.087	0.879 ± 0.058	0.867 ± 0.063	0.848 ± 0.068	0.854 ± 0.076	0.819 ± 0.096	0.815 ± 0.091	–	–	–	–	–	–
PARP4 (UniProt Q9UKK3)	–	–	–	–	–	–	–	–	1.14 ± 0.017	1.15 ± 0.12	1.12 ± 0.083	1.15 ± 0.14	1.14 ± 0.042	1.19 ± 0.085
E7EX48|P51957|P51957-3 (UniProt P51957)	1.01 ± 0.097	0.987 ± 0.21	0.961 ± 0.21	1.01 ± 0.2	0.986 ± 0.21	0.957 ± 0.23	0.985 ± 0.25	1.06 ± 0.25	–	–	–	–	–	–
H0UI80|Q8IXH7|Q8IXH7-4|X6RLT1 (UniProt X6RLT1+Q8IXH7+H0UI80)	1.01 ± 0.017	0.973 ± 0.038	0.965 ± 0.024	0.968 ± 0.012	0.981 ± 0.011	0.978 ± 0.01	0.97 ± 0.039	0.95 ± 0.0096	–	–	–	–	–	–
E9PEN0|Q8WYH8|Q8WYH8-2 (UniProt Q8WYH8)	1.1 ± 0.098	1.07 ± 0.16	1.26 ± 0.41	1.19 ± 0.26	1.33 ± 0.3	1.5 ± 0.35	1.48 ± 0.39	2 ± 0.59	–	–	–	–	–	–
B4DZG1|Q9Y483|Q9Y483-3|Q96G26|Q9Y483-2|Q9Y483-4 (UniProt Q9Y483)	1.11 ± 0.061	1.09 ± 0.032	1.16 ± 0.044	1.26 ± 0.074	1.4 ± 0.068	1.45 ± 0.095	1.64 ± 0.2	1.78 ± 0.18	–	–	–	–	–	–
A0A0A6YYH1|H0YLI7|P59780|Q7Z6K5-2 (UniProt Q7Z6K5+P59780+H0YLI7)	1.04 ± 0.012	1.07 ± 0.045	1.06 ± 0.099	1.03 ± 0.044	0.986 ± 0.04	1.01 ± 0.076	0.989 ± 0.017	0.992 ± 0.049	–	–	–	–	–	–
B1AMS2|Q14141|Q14141-2|Q14141-4 (UniProt Q14141)	1.03 ± 0.053	0.998 ± 0.011	0.968 ± 0.062	0.9155 ± 0.0055	0.941 ± 0.054	0.921 ± 0.016	0.941 ± 0.1	0.857 ± 0.013	–	–	–	–	–	–
B1AMU7|Q9Y3B2 (UniProt Q9Y3B2)	1.02 ± 0.037	1.07 ± 0.04	1.01 ± 0.056	1.1 ± 0.11	1.18 ± 0.11	1.22 ± 0.12	1.17 ± 0.062	1.18 ± 0.068	–	–	–	–	–	–
C9JWG0|Q16851-2 (UniProt Q16851)	1.04 ± 0.03	1.04 ± 0.052	1 ± 0.046	1.01 ± 0.071	1.01 ± 0.042	1.01 ± 0.067	0.998 ± 0.057	0.983 ± 0.065	–	–	–	–	–	–
